Drawing on PubChem BioAssay (NCATS), this text covers Potency for 13 molecules.

Inconclusive results are not listed. The source made the active and inactive calls. Calls follow the shape of the dose curve; as a rule, active = well fitted curve in the direction sought with a large enough effect; inconclusive = small, poorly fitted or top-dose-only effect, or another doubt; inactive = no such curve, though single readings can be large; an effect the other way counts as inactive or inconclusive.

Assay [1] is described as follows: qHTS of pediatric cancer cell lines to identify multiple opportunities for drug repurposing: Confirmatory screen for BT-37 cells (AID 1347117). Also: nearly all actives have a fitted effect of over 55% in size. Also: potency is read from the fitted curve at half-maximal effect. The essentials: (§1)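 Viability after 48 h compound treatment at 37C, 500-1,000 cells/well, read as ATP luminescence with CellTiter-Glo. Primary screens used 11-point (MIPE, 0.78 nM-46 µM) or 8-point (NPC, 0.59 nM-46 µM) final concentrations; follow-up screens used 11-point dilutions.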
A general note: qHTS replaces the single test concentration by a dilution series.

Assay [2] in a line: qHTS of pediatric cancer cell lines to identify multiple opportunities for drug repurposing: Confirmatory screen for TC32 cells (AID 1347118).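 Also: cells exposed to compound for 48 h before the read; nearly all actives have a fitted effect of over 65% in size.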 Also: potency is read from the fitted curve at half-maximal effect. The essentials: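 qHTS, TC32, 48 h drug treatment, CellTiter-Glo luminescence as a proxy for metabolically active cells; primary top concentration 46 µM (MIPE 11-pt, NPC 8-pt); confirmatory 11-pt.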
The nature of assay [3]: qHTS of pediatric cancer cell lines to identify multiple opportunities for drug repurposing: Confirmatory screen for MG 63 (6-TG R) cells (AID 1347119). Also: nearly all actives have a fitted effect of over 55% in size. Also: potency is read from the fitted curve at half-maximal effect. Summed up: as §1
Assay [4] can be described thus: qHTS of pediatric cancer cell lines to identify multiple opportunities for drug repurposing: Confirmatory screen for control Hh wild type fibroblast cells (AID 1347121). Also: nearly all actives have a fitted effect of over 70% in size. Also: potency is read from the fitted curve at half-maximal effect. Summed up:
as §1

Assay [5] in a line: qHTS of pediatric cancer cell lines to identify multiple opportunities for drug repurposing: Confirmatory screen for RD cells (AID 1347124).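 Also: cells exposed to compound for 48 h before viability readout; nearly all actives have a fitted effect of over 65% in size.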 Also: potency is read from the fitted curve at half-maximal effect. The essentials: as §1
A short description of assay [6]: qHTS of pediatric cancer cell lines to identify multiple opportunities for drug repurposing: Confirmatory screen for Rh18 cells (AID 1347125). Also: nearly all actives have a fitted effect of over 55% in size. Also: potency is read from the fitted curve at half-maximal effect. The essentials:
as §1

The nature of assay [7]: qHTS of pediatric cancer cell lines to identify multiple opportunities for drug repurposing: Confirmatory screen for Saos-2 cells (AID 1347127). Also: nearly all actives have a fitted effect of over 60% in size. Also: potency is read from the fitted curve at half-maximal effect. Summed up:
as §1

Assay [8] in a line: qHTS of pediatric cancer cell lines to identify multiple opportunities for drug repurposing: Confirmatory screen for OHS-50 cells (AID 1347128).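 Also: compound exposure lasted 48 h at 37 degrees C; nearly all actives have a fitted effect of over 55% in size.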 Also: potency is read from the fitted curve at half-maximal effect. The essentials: as §1
Assay [9] in a line: qHTS of pediatric cancer cell lines to identify multiple opportunities for drug repurposing: Confirmatory screen for SK-N-SH cells (AID 1347129).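 Also: cells exposed to compound for 48 h before viability read; nearly all actives have a fitted effect of over 60% in size.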 Also: potency is read from the fitted curve at half-maximal effect. Summed up: as §1
Assay [10] has as its system Zika virus NS2B-NS3 protease. Kind of assay: Primary screen GU AMC qHTS for Zika virus inhibitors (AID 1347154). Also: nearly all actives have a fitted effect of over 70% in size. The essentials: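 Unlinked Zika NS2B hydrophilic domain–NS3 protease complex at 25 nM in 10 mM Tris-HCl pH 8.0, 0.01% Tween 20, with an AMC peptide substrate. Fluorescence change (340/450 nm) over 15 min at room temperature, normalized to controls, fitted to 4-parameter Hill.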

Assay [11] is described as follows: qHTS of pediatric cancer cell lines to identify multiple opportunities for drug repurposing: Confirmatory screen for NB-EBc1 cells (AID 1347115).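 Also: cells exposed to compound for 48 h before the viability read; nearly all actives have a fitted effect of over 45% in size.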 Also: potency is read from the fitted curve at half-maximal effect. The essentials:
as §1

A short description of assay [12]: qHTS of pediatric cancer cell lines to identify multiple opportunities for drug repurposing: Confirmatory screen for SJ-GBM2 cells (AID 1347116). Also: nearly all actives have a fitted effect of over 60% in size. Also: potency is read from the fitted curve at half-maximal effect. The essentials: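 Viability measured as metabolically active cells via CellTiter-Glo luminescence following 48 hours of compound exposure, 11-point dilutions in confirmatory testing. 500-1,000 cells/well plated 5 hours before dosing; controls were DMSO and 2.3 µM bortezomib.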

The nature of assay [13]: qHTS of pediatric cancer cell lines to identify multiple opportunities for drug repurposing: Confirmatory screen for U-2 OS cells (AID 1347122). Also: nearly all actives have a fitted effect of over 65% in size. Also: potency is read from the fitted curve at half-maximal effect. Summed up: as §1
A short description of assay [14]: qHTS of pediatric cancer cell lines to identify multiple opportunities for drug repurposing: Confirmatory screen for Rh41 cells (AID 1347123).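 Also: 48 h compound exposure; nearly all actives have a fitted effect of over 60% in size.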 Also: potency is read from the fitted curve at half-maximal effect. Summed up:
as §1

Assay [15] in a line: qHTS of pediatric cancer cell lines to identify multiple opportunities for drug repurposing: Confirmatory screen for Rh30 cells (AID 1347126). Also: nearly all actives have a fitted effect of over 55% in size. Also: potency is read from the fitted curve at half-maximal effect. Summed up: as §1

As for `Cc1[nH]nc2ccc(-c3cncc(OC[C@@H](N)Cc4c[nH]c5ccccc45)c3)cc12`, the Potency is 1650 nM (active) in assay [1]; 2330 nM (active) in [2]; 3290 nM (active) in assay [3]; 18500 nM (active) in [4]; 4650 nM (active) in assay [6]; 2610 nM (active) in [7]. Besides, the Potency in [8] is 2610 nM (active); in [9], 2960 nM (active). The Potency entry in assay [5] and in [10] was “inactive” in each case.
Regarding `CCCN1CCO[C@@H]2c3cc(O)ccc3OC[C@@H]21`, the Potency entry in assay [11], in assay [12], in assay [3], in assay [4], in assay [13] and in assay [14] was “inactive” throughout. The Potency entry in assay [5], in assay [9] and in assay [10] was “inactive” in each case. Further, the Potency in assay [15] was 8270 nM (active).
As to `CC[C@@H]1[C@@H](C)O[C@@](O)([C@@H](C)[C@H](O)[C@H](C)[C@H]2OC(=O)C=CC=C[C@@H](C)[C@@H]([C@@H](C)[C@@H](O)[C@H](C)[C@@]3(O)C[C@H](O[C@H]4C[C@H](O)[C@H](O)[C@H](C)O4)[C@H](CC)[C@@H](C)O3)OC(=O)C=CC=C[C@@H]2C)C[C@H]1O[C@H]1C[C@H](O)[C@H](O)[C@H](C)O1`, the Potency entry in assay [12], in assay [1], in [2], in assay [4], in [13] and in assay [5] was “inactive” throughout. Moreover, the Potency entry in assay [6], in [7], in assay [8] and in [10] was “inactive” each time.
For the molecule `C[C@]12Cc3cn[nH]c3C[C@@H]1CC[C@@H]1[C@H]2CC[C@@]2(C)[C@H]1CC[C@]2(C)O`, the Potency result in assay [11], in [12], in assay [3], in assay [4], in assay [13] and in assay [14] was “inactive” in each case. For the same molecule, the Potency result in [6], in assay [8], in assay [9] and in assay [10] was “inactive” in each case.
For `CC(C)[C@]12O[C@@H]1[C@@H]1O[C@]13[C@]1(O[C@H]1C[C@@H]1C4=C(CC[C@@]13C)C(=O)OC4)[C@H]2O`, the Potency in assay [12] is 65.7 nM (active); in assay [1], 36.9 nM (active); in assay [2], 73.7 nM (active); in assay [3], 32.9 nM (active); in [13] it was 73.7 nM (active); in assay [14], 26.1 nM (active). Also, the Potency was 52.2 nM (active) in assay [5]; 82.7 nM (active) in [6]; 46.5 nM (active) in assay [7]; 104 nM (active) in assay [8]; 148 nM (active) in assay [9]. Besides, the Potency entry in assay [4] and in [10] was “inactive” each time.
Take `CS(=O)(=O)c1ccc(C(=O)C2C(=O)CCCC2=O)c([N+](=O)[O-])c1`: the Potency entry in assay [11], in assay [12], in assay [1], in assay [2], in assay [3] and in assay [4] was “inactive” in each case. In addition, the Potency entry in assay [13], in assay [14], in assay [5], in assay [6], in [15] and in assay [7] was “inactive” throughout. Moreover, the Potency entry in assay [8] and in assay [9] was “inactive” in each case.
For the molecule `CCCCCC[C@H]1C(=O)O[C@H](C)[C@H](NC(=O)c2cccc(NC=O)c2O)C(=O)O[C@@H](C)[C@@H]1OC(=O)CC(C)C`, the Potency in assay [11] is 14.7 nM (active); in [2] it was 117 nM (active); in [3], 13.1 nM (active); in [4] it was 16.5 nM (active); in assay [9], 9350 nM (active).
For `Cc1ccccc1-n1c(Cn2ncc3c(N)ncnc32)nc2cccc(C)c2c1=O`, the Potency entry in assay [12], in [4], in assay [13], in assay [14], in assay [15] and in assay [9] was “inactive” each time. Besides, in assay [10], the Potency result was “inactive”. The Potency in assay [1] was 293 nM (active); in assay [2], 1850 nM (active); in assay [8], 23300 nM (active).
On to `CC(C)N[C@@H]1CCn2c(=O)[nH]c3cccc(c32)[C@@H]1O`, for which the Potency result in assay [11], in [12], in assay [1], in assay [3], in [4] and in [13] was “inactive” each time. The Potency result in assay [14], in assay [5], in assay [6], in [15], in assay [7] and in assay [8] was “inactive” throughout. Moreover, the Potency entry in [9] and in assay [10] was “inactive” throughout.
As to `C[C@@]12OC(=O)[C@]1([C@@H](O)[C@@H]1C=CCCC1)NC(=O)[C@H]2CCCl`, the Potency was 737 nM (active) in assay [12]; 293 nM (active) in [3]; 4140 nM (active) in [4]; 329 nM (active) in [13]; 329 nM (active) in assay [14]; 737 nM (active) in [5]. Also, the Potency in assay [6] is 1170 nM (active); in assay [7], 1170 nM (active); in [9] it was 2350 nM (active). Also, in [10], the Potency entry is “inactive”.
In the case of `O=c1[nH]c2ccc(Cl)cc2c(N[C@@H]2CN3CCC2CC3)c1-c1nc2ccccc2[nH]1`, the Potency in [11] is 522 nM (active); in assay [12], 1040 nM (active); in assay [1], 5850 nM (active); in [2], 465 nM (active); in [4] it was 18500 nM (active); in [13] it was 1310 nM (active). Further, the Potency in assay [14] was 3690 nM (active); in [5] it was 2330 nM (active); in assay [6], 26100 nM (active); in assay [15], 5220 nM (active); in assay [7], 1310 nM (active); in assay [8], 657 nM (active). The Potency in [9] was 5260 nM (active). Also, in [10], the Potency entry is “inactive”.
As for `CC(=Cc1csc(C)n1)[C@@H]1C[C@H]2O[C@@H]2CCC[C@H](C)[C@@H](O)[C@@H](C)C(=O)C(C)(C)[C@@H](O)CC(=O)O1`, the Potency is 104 nM (active) in assay [12]; 14.7 nM (active) in assay [2]; 16.5 nM (active) in assay [3]; 36.9 nM (active) in assay [14]; 46.5 nM (active) in assay [5]; 29.3 nM (active) in [7]. The Potency in [8] was 32.9 nM (active). In addition, the Potency result in assay [4] and in assay [10] was “inactive” each time.
As to `CC[C@H]1C=CC=CC[C@@H](C)[C@H](O)[C@@](C)(O)C(=O)[C@@H](C)[C@H](O)[C@@H](C)C(=O)[C@@H](C)[C@H](O)[C@@H](C)C=CC(=O)O[C@@H]2[C@@H](C)[C@H](CC1)O[C@]1(CC[C@H](C)[C@H](C[C@@H](C)O)O1)[C@H]2C`, the Potency in [11] is 208 nM (active); in [12], 20800 nM (active); in assay [1] it was 58.5 nM (active); in assay [2], 1850 nM (active); in assay [3] it was 117 nM (active); in assay [4], 117 nM (active). In addition, the Potency in assay [13] is 4.6 nM (active); in assay [5], 4140 nM (active). Further, the Potency result in assay [6], in assay [8] and in assay [10] was “inactive” each time.
